Compounds with a hit are over-represented: about 2.4% of the library has one in this group of screens.
Pol beta inh: blocks human DNA polymerase beta activity; actives 1.3% (n = 340,000); AID 485314; Pol beta primer extension/strand displacement, fluorescence kinetic; Potency, µM (titrated, usually from 114 µM), for inactives: top-dose activity change, negative = inhibition, most hits filed as inhibitors; P06746; also: % is scaled to controls: 0 for no effect and ±100 for the full control effect
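Curves were derived by four-parameter Hill fits of normalized qHTS data. The kinetic fluorescent primer-extension read was taken at 0 and 10 min after 50 nM substrate, following a 15 min room-temperature preincubation of 10 nM enzyme with compounds.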
FEN1 inh: blocks human flap endonuclease 1; P39748; Recombinant FEN1 flap cleavage, fluorescence, 15 min; Potency, µM (highest dose often 114 µM), for inactives: at the highest dose activity change, negative = inhibition, hits mostly inhibitors; actives 0.35% (n = 390,000); also: % is scaled to controls: 0 for no effect and ±100 for the full control effect; nearly all actives have a fitted effect of over 65% in size
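In this screen, 50 nM flap DNA substrate was added to 10 nM FEN1 pretreated with compound for 15 min at room temperature; cleavage was followed with reads at 0 and 15 min, and Hill fitting gave concentration–response parameters.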
Pol eta inh: inhibitors of human DNA polymerase eta | Q9Y253 | recombinant Pol eta, fluorescent DNA replication assay | Potency, µM (highest dose often 114 µM), without a hit: at the highest dose activity change, negative = inhibition, most hits filed as inhibitors | actives 1.2% (n = 390,000) | AID 588591; also: % is scaled to controls: 0 for no effect and ±100 for the full control effect
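Pol eta (10 nM) was preincubated with compounds for 15 min at room temperature, after which fluorescent replication substrate (50 nM final) was added to start the reaction. Fluorescence was read kinetically at 0 and 10 min.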
POLI inh: DNA polymerase iota (human) inhibition; AID 588590; Potency, µM (doses to about 115 µM), for the others: at the highest dose activity, negative = inhibition, usual class: inhibitors; Q9UNA4; actives 1% (n = 390,000); Pol iota fluorescent replication assay, 10 min
Target sequence (Q9UNA4 whole entry, looked up): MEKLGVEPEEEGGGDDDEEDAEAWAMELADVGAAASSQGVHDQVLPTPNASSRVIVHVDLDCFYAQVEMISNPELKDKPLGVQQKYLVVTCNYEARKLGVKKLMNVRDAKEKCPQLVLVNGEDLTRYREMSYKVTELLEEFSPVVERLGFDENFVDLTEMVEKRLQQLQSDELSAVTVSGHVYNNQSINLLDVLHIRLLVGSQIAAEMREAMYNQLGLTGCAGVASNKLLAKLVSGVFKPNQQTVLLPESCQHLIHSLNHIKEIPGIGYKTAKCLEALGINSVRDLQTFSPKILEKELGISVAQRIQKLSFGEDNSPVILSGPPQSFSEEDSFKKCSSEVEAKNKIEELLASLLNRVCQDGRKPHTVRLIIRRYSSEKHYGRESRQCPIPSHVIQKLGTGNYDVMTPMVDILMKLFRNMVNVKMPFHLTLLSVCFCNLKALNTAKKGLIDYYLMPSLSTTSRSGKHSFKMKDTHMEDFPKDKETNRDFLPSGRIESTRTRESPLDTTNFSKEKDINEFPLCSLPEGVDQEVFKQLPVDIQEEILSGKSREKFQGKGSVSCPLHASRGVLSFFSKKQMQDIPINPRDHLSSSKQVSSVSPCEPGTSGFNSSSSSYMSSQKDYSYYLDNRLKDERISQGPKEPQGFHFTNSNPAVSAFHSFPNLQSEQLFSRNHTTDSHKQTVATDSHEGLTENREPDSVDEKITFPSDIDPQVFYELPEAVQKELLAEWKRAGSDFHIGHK
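Pol iota at 10 nM preincubated 15 min with compounds at room temperature; reaction started with fluorescent substrate, 50 nM final. Fluorescence read kinetically at 0 and 10 min; buffer-only wells as negative control.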
WRN helicase inh-1: blocks human WRN helicase; Q14191; WRN helicase unwinding, fluorescent forked duplex, kinetic; Potency, µM (highest dose often 114 µM), inactives show at the highest dose activity change, negative = inhibition, usual class: inhibitors; actives 0.46% (n = 360,000); also: % is scaled to controls: 0 for no effect and ±100 for the full control effect; nearly all actives have a fitted effect of over 55% in size
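WRN at 20 nM final preincubated with compound 15 min at room temperature; reaction started with 100 nM fluorophore/quencher forked duplex oligonucleotide and 2 mM ATP final. Unwinding followed kinetically by red fluorescence (ex 525, em 598 nm).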
Pol kappa inh: DNA polymerase kappa (human) inhibition; purified Pol kappa, fluorescent DNA synthesis assay, 10 min; Potency, µM (top dose mostly 107 µM), inactives show top-dose activity, negative = inhibition, usual class: inhibitors; actives 0.53% (n = 400,000); also: % is scaled to controls: 0 for no effect and ±100 for the full control effect
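Enzyme at 10 nM met test compounds for 15 min at room temperature. Substrate addition (50 nM final) began the reaction, which was monitored by fluorescence at 0 and 10 min.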
WRN helicase inh-2: WRN helicase inhibition, cherry-pick retest; shares compounds with WRN helicase inh-1; WRN helicase DNA unwinding, fluorescence kinetic; Potency, µM (doses to about 57.1 µM), inactives show top-dose activity, negative = inhibition, most hits filed as inhibitors; actives 63% (n = 610); also: nearly all actives have a fitted effect of over 65% in size
TO DNA binding: DNA binding via thiazole orange displacement; Potency, µM (doses to about 57.1 µM), without a hit: at the highest dose activity change, negative = inhibition, usual class: inhibitors; shares compounds with WRN helicase inh-1; actives 10% (n = 610); thiazole orange DNA binding displacement, fluorescence;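 also: drop in dye fluorescence marks compound binding to DNA; % is scaled to controls: 0 for no effect and ±100 for the full control effect; nearly all actives have a fitted effect of over 60% in size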
BLM counter: BLM helicase inhibition, WRN selectivity check; actives 60% (n = 610); Potency, µM (titrated, usually from 57.1 µM), for the others: at the highest dose activity change, negative = inhibition, actives largely listed as inhibitors; Recombinant BLM helicase DNA unwinding, red fluorescence; shares compounds with WRN helicase inh-1; AID 720503; also: nearly all actives have a fitted effect of over 60% in size
The depositor's hits bear a star; i = inactive; ? = inconclusive; . = no result given; [ ] = dose if it differs, or a comment. Calls follow the shape of the dose curve; as a rule, active = well fitted curve in the direction sought with a large enough effect; inconclusive = small, poorly fitted or top-dose-only effect, or another doubt; inactive = no such curve, though single readings can be large; an effect the other way counts as inactive or inconclusive. Potency is read from the fitted curve at half-maximal effect.

SMILES	Pol beta inh	FEN1 inh	Pol eta inh	POLI inh	WRN helicase inh-1	Pol kappa inh	WRN helicase inh-2	TO DNA binding	BLM counter
C[C@H](CCC(=O)NCC(=O)O)C1CC[C@H]2[C@H]3C(C[C@H](O)[C@]12C)[C@@]1(C)CC[C@@H](O)C[C@H]1C[C@H]3O (some centres undefined)	.	.	.	.	.	6.7%[19.4 µM]	.	.	.
COc1ccccc1OCCSc1nc(-c2ccc(C(C)(C)C)cc2)nc2cc(=O)[nH]n12	12.0%	-26.5%	?	-18.5%	.	-5.5%	?	?	27.1µM*
CC1CCCC(C)N1C(=O)COC(=O)c1ccc(S(=O)(=O)N(C)c2ccccc2)cc1 (centres undefined)	.	-26.5%	-9.9%	8.4%	-5.1%	-16.6%	.	.	.
Cc1ccc(-c2noc(-c3nnn(-c4ccc(Br)cc4F)c3C)n2)cc1	3.9%	8.5%	.	34.5%	.	3.4%	.	.	.
COc1cc(OC)cc(-c2nc3nc(C)c(CCC(=O)Nc4cc(C)cc(C)c4)c(C)n3n2)c1	-24.7%	4.7%	-6.0%	-24.2%	.	-10.5%	.	.	.
O=C1c2cccnc2-c2ncccc21	-0.4%	-11.0%	-9.3%	12.7%	-11.2%	-5.3%	.	.	.
COc1cc(/C=C2\C(=O)N(CCC#N)N=C2C)ccc1OCC(=O)Nc1ccccc1	24.8%	?	-3.0%	?	?	-18.1%	?	-4.3%	17.1µM*
N#C/C(=C/c1ccc(O)c(O)c1)c1nc2ccccc2[nH]1	?	?	3.16µM*	?	35.5µM*	10µM*	6.07µM*	27.8%	8.57µM*
CNC(=O)c1cc2c(n(-c3ccc(C)cc3)c1=O)CC(C)(C)CC2=O	12.7%	-2.8%	-9.7%	35.3%	.	-9.4%	.	.	.
CC(=O)[C@@]1(O)Cc2c(O)c3c(c(O)c2[C@H](O[C@H]2C[C@H](N)[C@H](O)[C@H](C)O2)C1)C(=O)c1ccccc1C3=O	.	.	.	.	.	.	24.1µM*	i	24.1µM*
COc1cc(/C=N/Nc2nnc3c(n2)[nH]c2ccccc23)ccc1O	?	-10.9%	?	39.8µM*	?	-5.9%	?	-13.6%	?
COc1cc(NC(=O)c2cc3c(=O)oc4ccc(C)cc4c3s2)cc(OC)c1OC	-27.1%	7.4%	-10.4%	7.7%	.	-6.8%	.	.	.
